Source: PubChem BioAssay (NCATS)
Records with an inconclusive call do not appear. The source made the active and inactive calls. Calls follow the shape of the dose curve; as a rule, active = well fitted curve in the direction sought with a large enough effect; inconclusive = small, poorly fitted or top-dose-only effect, or another doubt; inactive = no such curve, though single readings can be large; an effect the other way counts as inactive or inconclusive.

Assays:
[1] = Panc-1005 Cancer Cell Toxicity qHTS against the NCATS CANVASS Library (AID 1347349); also: nearly all actives have a fitted effect of over 60% in size
How it was run: (§1)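 In this cytotoxicity screen, 1000 cells per well rested 4 hours, then received compound (11 concentrations) for a 72-hour incubation; an ATP-dependent luminescent signal (CellTiter-Glo) was the endpoint.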

[2] = SW1088 Cancer Cell Toxicity qHTS against the NCATS CANVASS Library (AID 1347350); also: nearly all actives have a fitted effect of over 75% in size
How it was run: as §1

[3] = U-118MG Cancer Cell Toxicity qHTS against the NCATS CANVASS Library (AID 1347351)
How it was run: as §1

[4] = COV-362 Cancer Cell Toxicity qHTS against the NCATS CANVASS Library (AID 1347352)
How it was run: (§2)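 First, 1000 cells go into each well and rest for 4 hours. Next, an 11-point dilution range is pinned in. Plates then incubate 72 hours before CellTiter-Glo addition and luminescence reading.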

[5] = A2780 Cisplatin Sensitive Ovarian Cancer Cell Toxicity qHTS against the NCATS CANVASS Library (AID 1347353); details: A2780 ovarian cancer viability, ATPLite luminescence, 72 h; at 46.1 µM (top of the series); also: nearly all actives have a fitted effect of over 60% in size
How it was run: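 Cells are plated at 750 per well and rest for 4 hours. Compounds are added across eleven concentrations, and incubated 72 hours before ATP is quantified by luminescence.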

[6] = UWB1.289-WTBRCA1 Cancer Cell Toxicity qHTS against the NCATS CANVASS Library (AID 1347354); details: UWB1.289-WTBRCA1 viability, CellTiter-Glo luminescence, 72 h; at 38.3 µM (top of the series)
How it was run: as §2

[7] = HEK-293 Cancer Cell Toxicity qHTS against the NCATS CANVASS Library (AID 1347355); also: nearly all actives have a fitted effect of over 65% in size
How it was run: as §2

[8] = HPAF-II 24hr Apoptosis Induction qHTS against the NCATS CANVASS Library (AID 1347356)
How it was run: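 Cells seeded at 500 per well, then compounds pin-transferred in an 11-point concentration series. After 24 hours at 37 degrees C, Caspase-Glo 3/7 was added and luminescence measured following 15 min at room temperature.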

[9] = HEK293 18hr Apoptosis Induction qHTS against the NCATS CANVASS Library (AID 1347357)
How it was run: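 HEK293 cells (500/well, DMEM + 10% FBS) treated with an 11-point series for 18 h at 37 degrees C. Caspase-3/7 activity read by Caspase-Glo luminescence after 15 min at room temperature.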

[10] = HPAF-II 12hr Apoptosis Induction qHTS against the NCATS CANVASS Library (AID 1347358)
How it was run: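 Cells plated at 500 per well are dosed with compound and incubated 12 hours at 37 degrees C. Caspase-Glo 3/7 reagent is added and, after 15 min at room temperature, luminescence proportional to caspase activity is measured.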

[11] = HEK293 24hr Apoptosis Induction qHTS against the NCATS CANVASS Library (AID 1347359)
How it was run: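 HEK293 cells (500/well, DMEM + 10% FBS) were exposed to compounds in an 11-point series for 24 hours at 37 degrees C, then caspase-3/7 activity was read by Caspase-Glo DEVD luciferase luminescence after 15 min.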

[12] = HPAF-II 18hr Apoptosis Induction qHTS against the NCATS CANVASS Library (AID 1347360)
How it was run: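 HPAF-II cells at 500/well were exposed for 18 h at 37 C to an 11-point compound series. Caspase-3/7 activity was read by Caspase-Glo luminescence after 15 min at RT.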

[13] = HEK293 12hr Apoptosis Induction qHTS against the NCATS CANVASS Library (AID 1347361)
How it was run: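 HEK293 cells (500/well) were exposed to an 11-point qHTS concentration series for 12 hours at 37 degrees C. Caspase-3/7 activity was then read by DEVD-substrate luciferase luminescence after 15 min at room temperature.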

[14] = system: NAD(P)H diaphorase (Clostridium kluyveri); assay: Diaphorse counterscreen qHTS: Assay Interference Panel against the NCATS CANVASS Library (AID 1347362)
How it was run: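 Clostridium kluyveri diaphorase in PBS with 0.01% Tween-20 was preincubated 15 min at room temperature in the dark with compounds (11-point series). Resorufin fluorescence (ex 525/20, em 598/25) was read 5 min after adding resazurin/NADH.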

[15] = biological target: Luciferin 4-monooxygenase (Photinus pyralis) (UniProt P08659); assay: Firefly luciferase counterscreen qHTS: Assay Interference Panel against the NCATS CANVASS Library (AID 1347363)
Luciferin 4-monooxygenase (Photinus pyralis), sequence (P08659 whole entry, looked up): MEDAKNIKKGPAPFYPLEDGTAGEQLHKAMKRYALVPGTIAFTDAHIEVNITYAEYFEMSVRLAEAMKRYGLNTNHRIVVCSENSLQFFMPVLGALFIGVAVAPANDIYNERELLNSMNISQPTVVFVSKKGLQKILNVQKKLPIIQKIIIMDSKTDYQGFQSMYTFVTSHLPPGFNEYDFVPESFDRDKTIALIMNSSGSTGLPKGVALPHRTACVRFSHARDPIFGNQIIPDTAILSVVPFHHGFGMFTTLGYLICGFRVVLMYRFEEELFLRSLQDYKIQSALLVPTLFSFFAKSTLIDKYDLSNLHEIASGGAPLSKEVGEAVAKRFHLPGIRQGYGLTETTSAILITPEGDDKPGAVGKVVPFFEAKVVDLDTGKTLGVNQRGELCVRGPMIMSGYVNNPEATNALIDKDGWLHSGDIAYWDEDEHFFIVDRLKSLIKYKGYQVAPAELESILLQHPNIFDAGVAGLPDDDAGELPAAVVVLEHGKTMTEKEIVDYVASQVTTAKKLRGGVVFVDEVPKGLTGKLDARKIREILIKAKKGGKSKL
How it was run: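 Purified P. pyralis luciferase was added to compounds (11-point series) preincubated 15 min at room temperature with substrate containing 0.013 mM D-luciferin and 0.013 mM ATP; luminescence was read after 5 min.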

[16] = KB-8-5-11 Cancer Cell Toxicity qHTS against the NCATS CANVASS Library (AID 1347364); also: nearly all actives have a fitted effect of over 75% in size
How it was run: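 Terse: KB-8-5-11, 500 cells/well, 72 hr, 37C/5% CO2, 11-pt titration, CellTiter-Glo readout; confirmatory runs ± 1uM tariquidar in medium.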

[17] = SDT Cancer Cell Toxicity qHTS against the NCATS CANVASS Library (AID 1347365);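 also: SDT canine glioma cells 500 per well in 1536 well plates; nearly all actives have a fitted effect of over 60% in size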
How it was run: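 Cytotoxicity is measured from cellular ATP: compounds in an 11-point concentration series are pinned onto SDT cells, incubated 72 hr at 37C, then CellTiterGlo is added and luminescence read.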

[18] = KB-3-1 Cancer Cell Toxicity qHTS against the NCATS CANVASS Library (AID 1347366); details: KB-3-1 viability, CellTiter-Glo luminescence, 72 h; at 46.1 µM (top of the series); also: nearly all actives have a fitted effect of over 75% in size
How it was run: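 KB-3-1 cells (500/well) in DMEM with 10% FBS were exposed to compounds for 72 h at 37C. Viability was read by CellTiter-Glo luminescence.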

[19] = qHTS for ATAD5 Agonist screened against the NCATS CANVASS Library (AID 1347367);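 also: luciferase reporter driven by ATAD5 which rises upon DNA damage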
How it was run: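 Luciferase reporter under ATAD5 control, stably integrated in HEK293T cells (2000/well). Compounds (11 points) incubated 16 h at 37C; viability read first by CellTiter-Fluor, then luminescence reporting ATAD5 activation. MMS positive control.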

[20] = G06 Cancer Cell Toxicity qHTS against the NCATS CANVASS Library (AID 1347368); also: nearly all actives have a fitted effect of over 60% in size
How it was run: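 Cells were plated at 500 per well, then compounds were added over an 11-point range. After 72 hr at 37C, CellTiterGlo was added and luminescence measured as ATP content.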

Measured: outcome

CN(C)CCc1c[nH]c2ccccc12
inactive: all assays above
